Measured values from PubChem BioAssay (EPA / NIEHS).
Records with an inconclusive call do not appear. Active and inactive are the calls of the source. The calls were made as follows: active = hit-call score of the fitted dose curve at least 0.9, where 1 is the maximum; inconclusive = response in the unintended direction; inactive = score below 0.9.

Assays:
[1] = target: human Vascular Endothelial Growth Factor Receptor 1 (VEGFR1), FLT1 (gene 2321) (UniProt P17948); assay: NVS_ENZ_hVEGFR1: NovaScreen (NVS) Enzymatic Assay for human Vascular Endothelial Growth Factor Receptor 1 (VEGFR1) (AID 2283226)
In short: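 Kinase activity of recombinant human VEGFR1 was read by fluorescence after electrophoretic separation of product from substrate, 1 h post-dosing; initial duplicate single-point testing at 25 uM, followed by concentration-series follow-up, with DMSO as baseline.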

[2] = target: human Vascular Endothelial Growth Factor Receptor 3 (VEGFR3), FLT4 (gene 2324) (UniProt P35916); assay: NVS_ENZ_hVEGFR3: NovaScreen (NVS) Enzymatic Assay for human Vascular Endothelial Growth Factor Receptor 3 (VEGFR3) (AID 2283229)
In short: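 Chemicals first run in duplicate at 25 uM, with actives re-tested in concentration series to a top of 50 uM. Recombinant VEGFR3 activity measured after 1 h via fluorescence with mobility-shift product separation; inhibition fitted relative to DMSO.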

[3] = target: human Vascular Endothelial Growth Factor Receptor 2 (VEGFR2), KDR (gene 3791) (UniProt P35968); assay: NVS_ENZ_hVEGFR2: NovaScreen (NVS) Enzymatic Assay for human Vascular Endothelial Growth Factor Receptor 2 (VEGFR2) (AID 2283230)
In short: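 Cell-free recombinant VEGFR2 kinase, fluorescent substrate with electrophoretic mobility-shift separation; read 1 h after dosing. Screened at 25 uM in duplicate, hits to concentration-response up to 50 uM; loss-of-signal versus DMSO.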

[4] = target: Adenosine receptor A1 (Bos taurus) (UniProt P28190); assay: NVS_GPCR_bAdoR_NonSelective: NovaScreen (NVS) G Protein-Coupled Receptor Assay for bovine Adenosine Receptor (AdoR), Non-selective Binding (AID 2283244)
In short: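 Cell-free binding with membranes from bovine striatum: radioligand displaced by test chemical, read after 1 h by filtration and scintillation. Single-point 25 uM duplicate primary, 50 uM top concentration in follow-up curves, DMSO baseline.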

[5] = target: human Sirtuin 2 (SIRT2), SIRT2 (gene 22933) (UniProt Q8IXJ6); assay: NVS_ENZ_hSIRT2: NovaScreen (NVS) Enzymatic Assay for human Sirtuin 2 (SIRT2) (AID 2283217)
In short: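 Single-point duplicate screen at 25 uM, then concentration-response (max 50 uM) for chemicals passing threshold. Enzyme activity of recombinant human SIRT2 measured after 1 hr by fluorescence with mobility-shift separation of product; DMSO baseline.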

[6] = target: human Sirtuin 1 (SIRT1), SIRT1 (gene 23411) (UniProt Q96EB6); assay: NVS_ENZ_hSIRT1: NovaScreen (NVS) Enzymatic Assay for human Sirtuin 1 (SIRT1) (AID 2283219)
In short: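 Cell-free recombinant SIRT1 with a fluorescent substrate; substrate and product separated by electrophoretic mobility shift and read by fluorescence intensity, 1 h after dosing. Primary screen at 25 uM in duplicate; hits re-run in concentration-response up to 50 uM, relative to DMSO.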

[7] = target: human Sirtuin 3 (SIRT3), SIRT3 (gene 23410) (UniProt Q9NTG7); assay: NVS_ENZ_hSIRT3: NovaScreen (NVS) Enzymatic Assay for human Sirtuin 3 (SIRT3) (AID 2283222)
In short: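 Cell-free enzyme assay with recombinant protein and fluorescent substrate, product separated by electrophoretic mobility shift; read 1 hour after dosing. Screened in duplicate at 25 uM, then singleton concentration-response up to 50 uM; loss of signal versus DMSO.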

[8] = target: rabbit Imidazoline 2 Central (I2C), CKB (gene 100009085) (UniProt P00567); assay: NVS_ENZ_rabI2C: NovaScreen (NVS) Enzymatic Assay for rabbit Imidazoline 2 Central (I2C) (AID 2283228)
In short: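 Rabbit brain membranes, cell-free; readout by filter-based scintillation counting 1.5 hours after dosing, loss of signal vs DMSO. Initial duplicate test at 25 uM, then concentration-response with 50 uM top concentration.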

[9] = NVS_GPCR_bNPY_NonSelective: NovaScreen (NVS) G Protein-Coupled Receptor Assay for bovine Neuropeptide Y (NPY) Receptor, Non-selective Binding (AID 2283245)
In short: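 Displacement of radioligand from bovine hippocampal membrane receptors, read by filtration and scintillation counting after 1 hour. Concentration-response to a top of 50 uM followed a 25 uM duplicate primary screen. Loss of signal versus DMSO.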

[10] = target: sheep Cyclooxygenase-1 (Cox1), PTGS1 (gene 443551) (UniProt P05979); assay: NVS_ENZ_oCOX1: NovaScreen (NVS) Enzymatic Assay for sheep Cyclooxygenase-1 (Cox1) (AID 2283239);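 also: actives reduce cyclooxygenase activity so potencies are for inhibitors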
In short: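 Cell-free colorimetric assay of enzyme activity in a native extract of ovine seminal vesicles. Absorbance was read 0.66 hour after compound addition. Loss of signal relative to the DMSO negative control was scored, with actives from the 25 uM duplicate primary screen retested in concentration series.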

[11] = target: bovine Dopamine Receptor (DR), Non-selective Binding, DRD1 (gene 281125) (UniProt Q95136); assay: NVS_GPCR_bDR_NonSelective: NovaScreen (NVS) G Protein-Coupled Receptor Assay for bovine Dopamine Receptor (DR), Non-selective Binding (AID 2283241)
In short: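 Filter-based radioligand binding with bovine striatal membrane, incubated 1 h; DMSO as negative baseline. Initial duplicate single-point test at 25 uM preceded concentration series for actives.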

[12] = target: guinea pig Leukotriene D4 Receptor (LTD4), CYSLTR1 (gene 100135514) (UniProt Q2NNR5); assay: NVS_GPCR_gLTD4: NovaScreen (NVS) G Protein-Coupled Receptor Assay for guinea pig Leukotriene D4 Receptor (LTD4) (AID 2283248)
In short: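 Guinea pig lung membrane preparation; bound radioligand measured by filter scintillation after 1 h, loss of signal versus DMSO marking displacement. Compounds tested at 25 uM in duplicate, hits retested to max 50 uM.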

[13] = target: human SRC Proto-Oncogene, Non-receptor Tyrosine Kinase (SRC), SRC (gene 6714) (UniProt P12931); assay: NVS_ENZ_hSRC: NovaScreen (NVS) Enzymatic Assay for human SRC Proto-Oncogene, Non-receptor Tyrosine Kinase (SRC) (AID 2283223)
In short: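 Compounds passing 30% inhibition at 25 uM (duplicate) were titrated to a top concentration of 50 uM. Enzyme activity read by fluorescence with mobility-shift substrate/product separation after 1 h; DMSO baseline.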

[14] = target: human Tropomyosin Receptor Kinase A (TRKA), NTRK1 (gene 4914) (UniProt P04629); assay: NVS_ENZ_hTrkA: NovaScreen (NVS) Enzymatic Assay for human Tropomyosin Receptor Kinase A (TRKA) (AID 2283224)
In short: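 Compounds were screened at 25 uM in duplicate, then concentration series to a 50 uM top for those meeting threshold (e.g. 30% inhibition). Enzyme was recombinant human TrkA, incubated 1 h. Product formation was quantified by fluorescence after mobility-shift separation.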

[15] = target: sheep Cyclooxygenase-2 (Cox2), PTGS2 (gene 443460) (UniProt P79208); assay: NVS_ENZ_oCOX2: NovaScreen (NVS) Enzymatic Assay for sheep Cyclooxygenase-2 (Cox2) (AID 2283231)
In short: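 Compounds were first run at 25 uM in duplicate against tissue-extracted ovine COX-2; those passing a preset inhibition threshold went to singleton concentration-response testing with a 50 uM maximum. Read-out: absorbance at 0.66 hour.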

[16] = target: rat Constitutive Nitric Oxide Synthase (CNOS), Nos1 (gene 24598) (UniProt P29476); assay: NVS_ENZ_rCNOS: NovaScreen (NVS) Enzymatic Assay for rat Constitutive Nitric Oxide Synthase (CNOS) (AID 2283236)
In short: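 Single 25 uM duplicate screen, then concentration series to 50 uM for chemicals meeting threshold. Rat brain membrane-derived CNOS activity detected radiometrically by filtration and scintillation counting, 1 h after compound addition; DMSO as baseline.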

[17] = target: human Serotonin, 5-Hydroxytryptamine Receptor 2A (5HT2A), HTR2A (gene 3356) (UniProt P28223); assay: NVS_GPCR_h5HT2A: NovaScreen (NVS) G Protein-Coupled Receptor Assay for human Serotonin, 5-Hydroxytryptamine Receptor 2A (5HT2A) (AID 2283249)
In short: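 Radioligand displacement on human cortex tissue extract, counted by filtration and scintillation 1.5 h post-dosing. Initial single-concentration screen at 25 uM in duplicate, concentration series in follow-up; DMSO as baseline.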

[18] = system: guinea pig Leukotriene B4 Receptor (LTB4), gene 100379538; assay: NVS_GPCR_gLTB4: NovaScreen (NVS) G Protein-Coupled Receptor Assay for guinea pig Leukotriene B4 Receptor (LTB4) (AID 2283247)
In short: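 Membranes from guinea pig spleen incubated 2 h with radioligand and compound; bound counts measured by filtration and scintillation. Screened first at 25 uM in duplicate, then actives titrated to a 50 uM top concentration relative to DMSO.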

Sequence of human Vascular Endothelial Growth Factor Receptor 2 (VEGFR2), KDR (gene 3791) (P35968 whole entry, looked up): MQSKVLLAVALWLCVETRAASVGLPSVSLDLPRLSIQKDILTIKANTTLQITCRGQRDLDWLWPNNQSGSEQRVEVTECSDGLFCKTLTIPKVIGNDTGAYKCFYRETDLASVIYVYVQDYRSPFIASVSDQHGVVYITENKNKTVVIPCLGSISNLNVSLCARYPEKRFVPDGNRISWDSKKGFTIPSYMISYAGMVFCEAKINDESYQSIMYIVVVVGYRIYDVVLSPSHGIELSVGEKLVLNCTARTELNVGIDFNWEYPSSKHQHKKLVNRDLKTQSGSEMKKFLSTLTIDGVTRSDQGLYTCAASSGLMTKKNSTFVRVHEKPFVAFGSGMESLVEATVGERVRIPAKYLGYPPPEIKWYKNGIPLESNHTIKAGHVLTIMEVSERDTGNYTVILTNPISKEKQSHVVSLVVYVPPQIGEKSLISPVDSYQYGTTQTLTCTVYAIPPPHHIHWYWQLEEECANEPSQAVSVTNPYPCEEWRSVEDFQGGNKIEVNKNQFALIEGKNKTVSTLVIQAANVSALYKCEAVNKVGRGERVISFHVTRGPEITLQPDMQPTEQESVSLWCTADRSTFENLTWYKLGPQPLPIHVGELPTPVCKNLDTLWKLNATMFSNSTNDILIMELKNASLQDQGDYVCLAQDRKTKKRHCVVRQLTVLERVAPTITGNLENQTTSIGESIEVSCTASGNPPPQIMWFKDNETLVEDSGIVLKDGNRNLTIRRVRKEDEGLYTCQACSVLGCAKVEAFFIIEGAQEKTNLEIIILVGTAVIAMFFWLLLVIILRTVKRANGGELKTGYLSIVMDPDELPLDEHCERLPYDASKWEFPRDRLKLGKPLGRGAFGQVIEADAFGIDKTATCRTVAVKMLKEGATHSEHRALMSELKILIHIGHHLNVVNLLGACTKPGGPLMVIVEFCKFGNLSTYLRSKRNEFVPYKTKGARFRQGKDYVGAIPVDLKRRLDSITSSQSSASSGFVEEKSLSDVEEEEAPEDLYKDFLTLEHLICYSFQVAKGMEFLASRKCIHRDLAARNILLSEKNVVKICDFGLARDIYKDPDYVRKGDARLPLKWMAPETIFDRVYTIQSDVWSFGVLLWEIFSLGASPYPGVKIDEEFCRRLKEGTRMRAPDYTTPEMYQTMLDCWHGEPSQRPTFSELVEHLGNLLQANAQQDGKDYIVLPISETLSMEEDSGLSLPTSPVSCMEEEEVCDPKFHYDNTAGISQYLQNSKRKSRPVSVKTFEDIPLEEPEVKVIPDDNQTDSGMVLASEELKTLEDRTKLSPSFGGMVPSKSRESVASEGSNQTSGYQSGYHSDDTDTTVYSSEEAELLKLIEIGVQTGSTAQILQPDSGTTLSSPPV
Sequence of rat Constitutive Nitric Oxide Synthase (CNOS), Nos1 (gene 24598) (P29476 whole entry, looked up): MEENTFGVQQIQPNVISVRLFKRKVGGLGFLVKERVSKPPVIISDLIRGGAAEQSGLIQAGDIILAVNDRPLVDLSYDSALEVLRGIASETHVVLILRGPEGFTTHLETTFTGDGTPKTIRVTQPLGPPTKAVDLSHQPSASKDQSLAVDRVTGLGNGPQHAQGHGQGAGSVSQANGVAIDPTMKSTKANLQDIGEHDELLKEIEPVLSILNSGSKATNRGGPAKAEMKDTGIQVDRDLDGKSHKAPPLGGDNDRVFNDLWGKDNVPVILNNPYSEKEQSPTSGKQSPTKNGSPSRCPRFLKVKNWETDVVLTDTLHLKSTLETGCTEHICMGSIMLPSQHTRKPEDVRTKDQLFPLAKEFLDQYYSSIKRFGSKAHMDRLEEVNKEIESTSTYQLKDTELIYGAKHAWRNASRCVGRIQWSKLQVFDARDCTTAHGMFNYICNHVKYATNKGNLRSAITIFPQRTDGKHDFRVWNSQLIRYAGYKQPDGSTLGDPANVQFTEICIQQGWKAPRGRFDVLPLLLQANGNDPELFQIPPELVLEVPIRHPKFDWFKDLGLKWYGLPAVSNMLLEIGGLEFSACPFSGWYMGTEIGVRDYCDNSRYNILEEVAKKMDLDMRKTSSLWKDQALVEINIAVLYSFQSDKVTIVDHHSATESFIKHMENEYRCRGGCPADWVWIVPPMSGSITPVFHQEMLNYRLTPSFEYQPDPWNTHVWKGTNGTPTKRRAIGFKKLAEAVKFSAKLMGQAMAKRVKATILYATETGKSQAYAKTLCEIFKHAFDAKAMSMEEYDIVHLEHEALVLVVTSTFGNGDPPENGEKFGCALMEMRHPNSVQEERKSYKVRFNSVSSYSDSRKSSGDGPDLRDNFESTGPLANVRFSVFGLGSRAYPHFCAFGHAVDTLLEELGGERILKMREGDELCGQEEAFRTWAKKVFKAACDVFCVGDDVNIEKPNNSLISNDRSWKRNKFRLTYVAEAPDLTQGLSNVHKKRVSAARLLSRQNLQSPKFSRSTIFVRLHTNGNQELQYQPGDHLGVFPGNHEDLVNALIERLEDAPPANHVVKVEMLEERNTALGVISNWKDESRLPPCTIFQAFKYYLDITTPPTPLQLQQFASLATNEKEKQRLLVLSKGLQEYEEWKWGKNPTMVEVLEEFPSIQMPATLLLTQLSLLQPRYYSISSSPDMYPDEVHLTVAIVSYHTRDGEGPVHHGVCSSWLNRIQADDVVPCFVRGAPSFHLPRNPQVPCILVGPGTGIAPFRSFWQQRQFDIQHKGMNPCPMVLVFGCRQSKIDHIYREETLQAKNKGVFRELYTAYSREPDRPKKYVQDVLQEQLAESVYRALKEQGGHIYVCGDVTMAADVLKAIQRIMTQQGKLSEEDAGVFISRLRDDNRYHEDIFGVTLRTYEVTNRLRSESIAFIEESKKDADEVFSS
Sequence of human Vascular Endothelial Growth Factor Receptor 3 (VEGFR3), FLT4 (gene 2324) (P35916 whole entry, looked up): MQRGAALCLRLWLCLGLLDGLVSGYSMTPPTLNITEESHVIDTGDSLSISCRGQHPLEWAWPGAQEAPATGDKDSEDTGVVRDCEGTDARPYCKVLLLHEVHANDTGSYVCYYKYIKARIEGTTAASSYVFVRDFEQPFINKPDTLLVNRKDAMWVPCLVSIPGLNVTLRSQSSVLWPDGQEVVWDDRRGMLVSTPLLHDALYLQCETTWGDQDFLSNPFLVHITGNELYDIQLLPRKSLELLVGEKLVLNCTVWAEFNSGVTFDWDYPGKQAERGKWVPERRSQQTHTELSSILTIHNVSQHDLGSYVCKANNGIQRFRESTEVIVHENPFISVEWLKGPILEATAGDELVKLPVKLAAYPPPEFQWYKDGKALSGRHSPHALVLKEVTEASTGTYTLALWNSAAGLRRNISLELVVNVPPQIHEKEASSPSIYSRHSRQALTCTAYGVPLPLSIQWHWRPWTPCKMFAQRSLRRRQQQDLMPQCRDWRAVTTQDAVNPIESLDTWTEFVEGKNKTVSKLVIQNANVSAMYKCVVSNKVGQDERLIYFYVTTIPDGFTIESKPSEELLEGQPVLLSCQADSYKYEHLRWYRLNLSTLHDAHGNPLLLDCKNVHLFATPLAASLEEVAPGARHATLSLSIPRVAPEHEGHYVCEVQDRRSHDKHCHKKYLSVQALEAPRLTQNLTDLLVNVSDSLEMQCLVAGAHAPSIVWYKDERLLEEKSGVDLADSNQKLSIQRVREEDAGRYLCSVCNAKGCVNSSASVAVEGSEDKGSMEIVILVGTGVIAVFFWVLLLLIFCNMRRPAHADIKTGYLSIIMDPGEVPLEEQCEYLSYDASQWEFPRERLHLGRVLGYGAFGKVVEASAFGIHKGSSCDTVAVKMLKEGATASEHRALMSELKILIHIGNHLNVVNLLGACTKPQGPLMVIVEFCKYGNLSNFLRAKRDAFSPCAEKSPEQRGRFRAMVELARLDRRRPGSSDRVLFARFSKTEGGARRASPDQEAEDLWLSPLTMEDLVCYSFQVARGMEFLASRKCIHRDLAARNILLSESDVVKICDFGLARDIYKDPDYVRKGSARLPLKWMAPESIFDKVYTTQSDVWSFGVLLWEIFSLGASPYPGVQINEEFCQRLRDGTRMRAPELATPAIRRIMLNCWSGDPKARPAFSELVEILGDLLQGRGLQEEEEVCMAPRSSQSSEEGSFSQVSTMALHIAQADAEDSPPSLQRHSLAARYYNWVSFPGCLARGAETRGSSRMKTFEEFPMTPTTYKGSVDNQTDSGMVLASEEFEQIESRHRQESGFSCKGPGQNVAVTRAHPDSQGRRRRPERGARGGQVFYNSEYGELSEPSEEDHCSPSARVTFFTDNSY
Sequence of human Sirtuin 1 (SIRT1), SIRT1 (gene 23411) (Q96EB6 whole entry, looked up): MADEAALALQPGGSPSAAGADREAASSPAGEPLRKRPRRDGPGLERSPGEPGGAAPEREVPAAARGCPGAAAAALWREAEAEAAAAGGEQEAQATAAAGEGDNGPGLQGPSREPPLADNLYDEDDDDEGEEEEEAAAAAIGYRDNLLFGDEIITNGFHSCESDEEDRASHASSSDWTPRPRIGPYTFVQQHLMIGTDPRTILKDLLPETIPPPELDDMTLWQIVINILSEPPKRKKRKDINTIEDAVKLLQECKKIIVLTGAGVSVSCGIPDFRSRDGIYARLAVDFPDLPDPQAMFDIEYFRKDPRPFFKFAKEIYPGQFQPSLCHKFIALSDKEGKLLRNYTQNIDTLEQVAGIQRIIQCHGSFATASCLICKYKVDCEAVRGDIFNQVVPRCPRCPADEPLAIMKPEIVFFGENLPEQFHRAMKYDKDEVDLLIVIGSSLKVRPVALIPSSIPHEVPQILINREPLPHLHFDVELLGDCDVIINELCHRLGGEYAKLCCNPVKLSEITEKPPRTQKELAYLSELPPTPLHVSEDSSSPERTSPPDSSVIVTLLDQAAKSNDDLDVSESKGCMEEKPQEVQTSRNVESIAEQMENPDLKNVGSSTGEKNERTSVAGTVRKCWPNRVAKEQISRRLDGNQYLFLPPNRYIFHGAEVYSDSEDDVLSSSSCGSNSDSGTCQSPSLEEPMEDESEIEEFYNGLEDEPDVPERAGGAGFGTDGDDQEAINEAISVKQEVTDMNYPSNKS

Q: What does the source list for `COCCO`?
A: outcome [1]: inactive; outcome [2]: inactive

Q: Which AC50 [3] does the source give for `N[C@@H](Cc1cc(I)c(Oc2ccc(O)c(I)c2)c(I)c1)C(=O)O` here?
A: 6.72 µM (active)

Q: What about the AC50 [4] of the same compound?
A: 3.2 µM (active)

Q: For `S=C([S-])NCCNC(=S)[S-].[Mn+2]`, which AC50 [5] is on record?
A: 14.1 µM (active)

Q: And the AC50 [6]?
A: 15.4 µM (active)

Q: And the AC50 [7]?
A: 7.6 µM (active)

Q: And the outcome [8]?
A: inactive

Q: And the AC50 [3]?
A: 13.8 µM (active)

Q: Which AC50 [9] does the source give for `CC(C)(C)[C@@H](O)[C@@H](Cc1ccc(Cl)cc1)n1cncn1` here?
A: 46.6 µM (active)

Q: With `CCCN(CCC)c1c([N+](=O)[O-])cc(C(F)(F)F)c(N)c1[N+](=O)[O-]` as the compound, how does the outcome [10] read?
A: inactive

Q: What about the outcome [11] of the same compound?
A: inactive

Q: And the outcome [4]?
A: inactive

Q: What does the source list for `CCNc1nc(N)nc(Cl)n1`?
A: outcome [4]: inactive; outcome [12]: inactive

Q: With `c1ccc2[nH]c(-c3cscn3)nc2c1` as the compound, how does the AC50 [13] read?
A: 25 µM (active)

Q: What about the AC50 [14] of the same compound?
A: 8.41 µM (active)

Q: And the AC50 [8]?
A: 4.07 µM (active)

Q: Which outcome [2] does the source give for `CCOC(=O)c1ccc(O)cc1` here?
A: inactive

Q: For `COC(=O)c1cccc(C)c1S(=O)(=O)NC(=O)Nc1nc(OCC(F)(F)F)nc(N(C)C)n1`, which AC50 [4] is on record?
A: 5.12 µM (active)

Q: What does the source list for `CC(C)(c1ccc(O)cc1)c1ccc(O)cc1`?
A: outcome [6]: inactive; AC50 [14]: 15.4 µM (active); outcome [1]: inactive; outcome [2]: inactive; outcome [3]: inactive; outcome [15]: inactive; outcome [10]: inactive

Q: With `O=C(O)c1ccccc1` as the compound, how does the outcome [5] read?
A: inactive

Q: With `N#CSCSc1nc2ccccc2s1` as the compound, how does the AC50 [6] read?
A: 10.7 µM (active)

Q: What about the outcome [3] of the same compound?
A: inactive

Q: What about the AC50 [16] of the same compound?
A: 6.64 µM (active)

Q: What about the outcome [10] of the same compound?
A: inactive

Q: What about the outcome [17] of the same compound?
A: inactive

Q: For `CCOC(=O)[C@H](C)Oc1ccc(Oc2nc3ccc(Cl)cc3o2)cc1`, which AC50 [16] is on record?
A: 9.56 µM (active)

Q: With `CCCCC(CC)CN1C(=O)C2C3C=CC(C3)C2C1=O` (centres undefined) as the compound, how does the outcome [8] read?
A: inactive

Q: With `C[C@]12C[C@H](O)[C@H]3[C@@H](CCC4=CC(=O)CC[C@@]43C)[C@@H]1CC[C@@H]2C(=O)CO` as the compound, how does the outcome [15] read?
A: inactive

Q: What about the outcome [10] of the same compound?
A: inactive

Q: What about the outcome [18] of the same compound?
A: inactive

Q: For `CCOC(=O)C(C)Oc1ccc(Oc2nc3ccc(Cl)cc3o2)cc1` (centres undefined), which outcome [16] is on record?
A: inactive
